# From the supplement of paper PMC6555819
# Tests used:
# Assay in all cases: PBM binding z-score (relative to random genomic background probes); higher = stronger binding; sequences stand for … in GC…GCGATTGACAGCGTAGAATGAAGG
# [1] = tested on: RARb homodimer (NR concentration 270 nM)
# Summary of the method: (§1)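 Regression normalization was applied to scanned fluorescence from custom Agilent 4×180K protein-binding microarrays. Before scanning, arrays were incubated 1 h with ligand-free nuclear receptor dimers, and binding was detected with antibodies against each partner (one per run). Binding z-scores use the random background probes as reference.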
# [2] = tested on: RARg:RXRa (NR concentration 270 nM, RXRa partner concentration 90 nM)
# Summary of the method: as §1
# [3] = tested on: RARg homodimer (NR concentration 270 nM)
# Summary of the method: as §1
# [4] = tested on: RXRa DBDmut IVT, anti-RXR (DBD mutation: RXRa K156A/R161A, NR concentration 90 nM)
# Summary of the method: as §1
# [5] = tested on: RXRa homodimer (NR concentration 180 nM)
# Summary of the method: as §1
# [6] = tested on: THRa:RXRa (NR concentration 90 nM, RXRa partner concentration 90 nM)
# Summary of the method: as §1
# [7] = tested on: THRa homodimer (NR concentration 90 nM)
# Summary of the method: as §1
# [8] = tested on: VDR:RXRa (NR concentration 270 nM, RXRa partner concentration 90 nM)
# Summary of the method: as §1
# [9] = tested on: VDR homodimer (NR concentration 270 nM)
# Summary of the method: as §1
Sequence,PBM binding z-score [1],PBM binding z-score [2],PBM binding z-score [3],PBM binding z-score [4],PBM binding z-score [5],PBM binding z-score [6],PBM binding z-score [7],PBM binding z-score [8],PBM binding z-score [9]
GCTAGCAGGCCATTTGGGTCACTGAATGACGGGC,1.94,0.989,1.4,0.125,0.735,1.95,0.65,0.821,0.43
CCTGCTAGGTCACGGTCAGCTAATCTACAGTATG,3.98,5.01,6.09,2.08,4.15,3.35,2.35,2.5,0.444
CAAACTAAGTCAAGGTCAAAGTCGGTTTGTGCCA,4.04,4.35,4.17,2.72,4.85,4,3.38,4.62,4.09
GATACAGGGTCAAGGCCAGCGTACGCGTATTGAT,3.63,5.27,4.55,2.14,5.61,3.53,1.43,3.89,1.31
CCTAGCAGGCCAATCTGGGTCACCCAAGGCTTGA,2.55,1.34,1.38,-0.396,1.07,3.92,0.793,0.707,-0.51
AGAATGCGGTTATTAAGATCAGGGAATTGCGGTC,-0.19,-0.0734,0.152,-0.072,-0.0867,-0.0645,-0.416,-0.302,-0.264
CAAACTAGGTCACCGGAAGTTCAAAGTCCGCATG,4.69,7,6.24,2.68,4.64,3.85,2.14,6.24,4.8
AGTCAAAGTTCAAGACGAGGTAACGTAAAGCACG,3.6,5.81,6.02,3.8,4.59,3.9,0.783,4.07,2.85
CCTATTAGTTGACCATAAGGGCCACCGAAGCTCG,1.51,0.432,0.644,0.143,0.414,0.438,0.222,0.0922,0.354
GCGACTGGGGCGAAGCAGGTTACCATAAGGTTGG,0.22,-0.0926,-0.296,-1.11,0.0577,1.5,-0.185,-0.549,-0.569
GCTTGTACATCAAGGTTAAGAAAGACTAAGCTAA,0.275,0.435,0.375,-0.122,0.599,0.997,-0.187,0.208,-0.281
AGTCAAAGTTCATCTAGCTAACGTAAGATATGCT,3.76,5.27,6,4.58,4.7,1.67,-0.302,4.35,4.9
TCTTGTAGATCAAAGGTAAAGAAAGCCGAAGCCT,-0.121,0.243,-0.165,0.56,0.881,0.386,-0.548,0.385,-0.117
CCTACTGGGCCAAAGGTCATTGGTTCCAATGCTC,4.8,5.8,4.77,0.919,6.11,3.37,0.894,4.8,2.85
TCAATGAGGTTAAAGATCAGGGAACGTGGCGTCG,0.614,2.41,1.32,1.88,4.18,2.42,0.288,2.04,0.855
TCACGGAGGACACGAAAGGTCAGAGCTCGACATC,4.82,4.96,5.55,1.1,4.31,3.55,1.26,3.47,1.17
CCTCGGAGCACAGAAGGTCAGAGCTGTCCGCTTT,3.08,2.63,2.37,0.0874,2.3,3.13,-0.478,1.33,-0.376
ATCGATAGGTCGACGAGGTGAGTATACACCGTTT,0.959,1.8,1.82,0.0347,1.67,2.59,0.488,2.96,0.231
CTTCGGAGGACAACAGGAGGTCAGAGCTGCCAGA,3.55,3.73,3.57,0.619,2.19,2.97,1.1,2.12,1.45
CCTTACGGGTCACTCCAGGCTATAGCATCGGAGT,2.51,4.03,4.09,0.95,4.01,4.23,-0.482,2.98,0.841
AGTACAGGGTCATCGTAGGCCAGAGTACGCACAG,3.81,5.65,5.22,3.47,6.42,4.59,1.57,5.08,3.92
GCTTACGAGTCAAAGGTTATAGCATGAATAGAAT,1.24,2.58,1.09,0.218,5,1.76,-0.786,2.16,-0.176
CGTCCAAGTTCAGCAGGTCAGTGAAAGCGACGTG,3.8,3.81,3.65,3.67,2.52,1.96,0.713,2.86,3.65
CGAACTAGGTCAAGGTCAGTGAATCTCCGCACGC,4.79,5.23,6.17,2.29,4.11,3.86,3.15,3.19,2.14
CATACGGGGTCAGCTAGGCCAGAGTAGGGACGGC,4,6.37,6.46,3.01,7.61,3.98,1.61,6,3.27
CCTTACGGTTCAAGGTTATAGCACGGGTGGTACG,1.39,1.69,1.21,2.6,2.38,2.15,1.41,2.72,3.31

Sequence,PBM binding z-score [1],PBM binding z-score [2],PBM binding z-score [3],PBM binding z-score [4],PBM binding z-score [5],PBM binding z-score [6],PBM binding z-score [7],PBM binding z-score [8],PBM binding z-score [9]
CTCGAAAGGTCGTGCTCAGGTGAGTAGACCAAAC,2.36,5.23,3.76,1.79,4.83,3.96,0.703,3.08,0.392
TCATGTAGGTAAAAGGTGAAAGTCGGTGTGGTAA,2.05,1.81,0.855,1.49,2.61,1.75,0.569,1.57,0.332
CCTCCTGGGCCAAAAAGGTCATTGATGCCGATAA,4.4,4.5,3.91,0.197,4.5,3.12,0.604,4.94,2.38
CCGGGTAGGTTATGGGGCATTCAGGCAACGGTGA,1.1,0.906,0.708,-1.46,0.781,0.806,0.313,0.056,0.138
TCTTGTAGATCAGCAGGTTAAGAACGCTGGCCAA,-0.0185,-0.0606,-0.396,0.288,0.146,-0.0457,-0.571,0.123,-0.247
TCATATAGGTAAAAGGTGAATGTCGGTGTGGTAA,1.88,1.75,1.04,1.81,2.85,1.5,0.686,1.44,0.531
ATCTCTAGGTAAGACTCCGTTCAGTGAAGAACGC,0.62,0.111,0.108,0.35,-0.00325,0.381,0.809,0.0228,0.435
TCGAGTAGGTTATCAATGGGGCATTCAGCTTTCT,0.483,0.919,0.272,0.822,0.432,0.0952,-0.223,0.361,-0.119
TCATATAGGTAAATGTGAAAGTCGAACGATATGA,-0.396,0.293,0.464,0.849,0.579,-0.0536,-0.354,0.491,0.207
GCAGACAGGTGAAACGCAGGCAACTCAGGGTGGC,-0.0684,0.39,0.237,-0.513,0.435,0.404,-0.656,-0.567,-0.588
CCTACAGGGCCACGAAAGGTCATTGATTCAGTGA,5.01,5.13,5.03,0.833,5.27,4.25,0.829,4.61,2.2
GCGACTGGAGCATCAGCAGGTTACCATAACTTAA,-0.0503,-0.127,-0.161,-0.526,0.0977,0.179,-0.37,-0.345,-0.639
TCTAGTTGGTCACGGAGGTCACAGACGACGGGTA,4.64,4.79,4.98,1.02,5.24,3.72,2.35,5.81,2.78
TCTTGTAGACCAATAGAGGTTAAGAAAGTGCGCT,1.42,0.922,0.638,0.754,1.37,1.66,-0.31,1.82,0.345
CAAACTAGGTCTAGGTCAAAGTCGGTTTGTGCCA,2.76,2.15,2.3,0.796,1.83,2.9,1.64,1.84,1.1
CTGAGTAGGTTATGGGGCATTCAGGCAACGGTGA,0.905,0.544,0.679,-0.017,0.713,0.647,-0.0528,0.0973,-0.0687
GCTGGGAGGACAAGGTCAGAGCTTTGTCCGTAGA,3.21,3.33,3.55,0.766,2.49,3.31,1.8,1.4,0.796
TGAATGAGGTTATAAGATCAGCGAACGTTGCAAA,0.0466,1.48,1.05,0.409,1.9,1.61,-0.141,0.842,0.262
GGAACCAGGGCAAGTTGATAGCAGAGTTTGATGG,1.71,1.17,1.52,1.85,0.254,1,1.21,0.319,0.898
ACAGACAGGTTATGAAGGTAACTCAGGCTATCAT,0.833,0.914,0.793,0.197,0.932,1.51,0.368,1.3,0.373
TCTAGTTGGTCACGGAGGTCATACACGACGGGTA,4.18,4.45,4.21,1.16,4.65,3.5,2.17,5.88,3.53
CGAACGAGGGCATGAGCTGATAGCAAATGCCGAT,0.6,1.19,1.39,1.96,1.06,1.15,-0.325,0.355,0.803
GCTTACGGGTCAGAGGTTATAGCATGAATAGAAT,2.66,4.85,3.51,1.24,6.16,2.66,-0.0589,3.48,0.979
CGTCCAAGGCCAAAGGTCAGTGAAGAGATGACGG,4.6,5.87,5.18,1.13,5.47,3.24,0.341,3.16,0.884
AATGCAGGGTCACTAGGCCAGAGTAGGTACGAAT,3.32,5.29,4.82,2.75,5.37,3.27,0.736,4.04,2.33
CCTTACGGGTCACTCCAGGTTGTAGCATCGGAGT,2.84,4.14,3.94,1.67,4.11,4.56,0.074,3.62,1.05
